Laboratory results reported in PubChem BioAssay.
Where “and” joins values, the source holds several entries; their conditions need not be identical. Equal entries are not always repeated. Calls of active or inactive are those of the source.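 Rule for the calls, unless noted: active = compounds whose cell count with miR-34 switched on is under 0.7 times the count with it off; inactive = the rest.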

Legend:
[1] = sensitizers of A549 cells to miR-34 induction, primary screen, imaging, A549 dox-inducible miR-34, nuclei and caspase counts (AID 1347080); details: A549 miR-34 inducible, Hoechst nuclei count, 48 h
[2] = inhibitors of Cryptococcus chitosan production, flow cytometry, Cibacron Brilliant Red staining (AID 1347148; call rule not given here;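 note: compound exposure lasted three days at 37 degrees C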); details: Cryptococcus neoformans chitosan, stronger effect = lower value; at 10 µM unless noted
[3] = survival rescue of mitochondrial mutant cells in low glucose, primary screen, MELAS cybrids, Rieske KO mouse fibroblasts, CellTiter-Glo (AID 1508586;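 active = mean z-score across replicates of 1.96 or higher in either the MELAS or the Rieske mutant cell line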;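 note: z relative to plate mean and SD of compound and empty wells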)
[4] = hESC survival regulators, cell-based (AID 493140; call rule not given here;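 note: cells exposed to compounds for four days before counting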); details: human embryonic stem cell survival screen; stronger effect = higher value
[5] = circadian clock period modulators, cell-based, LOPAC library, luminescence reporter (AID 2774; call rule not given here;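 note: values are relative to mean of DMSO wells on each plate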); details: circadian reporter cells, at 7 µM, actives lie on both sides
[6] = system: Hepatitis C virus NS3 helicase; assay: HCV NS3 helicase inhibitors, primary screen, biochemical, fluorescence polarization, LOPAC1280 library (AID 687035; in the data active = inhibition above about 37%); details: Purified HCV NS3 helicase, Cy5-dT15 ssDNA binding fluorescence polarization; stronger effect = higher value; concentration not given here
[7] = Cy5 fluorescence quenching or enhancement artefacts, artefact control for HCV NS3 helicase inhibitor project, biochemical, LOPAC1280 (AID 687037; call rule not given here); details: Cy5-DNA-NS3h complex fluorescence interference counterscreen
[8] = phospholipid biosynthesis inhibitors in animal cells, primary screen, cell-based, LOPAC library, screen 4 (AID 1347384; call rule not given here); details: phospholipid biosynthesis inhibition screen, at 10 µM
[9] = viability rescue of complex I mutant cybrids, primary screen, cell-based, galactose medium, ATP luminescence (AID 1645843;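 active = z-score of at least 1.8 in each of two replicates, scored against plate mean and spread of sample wells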;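 note: positive z means more ATP and so rescue of galactose-driven cybrid death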); details: complex I mutant cybrid cells, 72 h, stronger effect = higher value
[10] = liver-stage malaria parasite growth inhibition, primary screen, cell-based, HepG2, luciferase luminescence, HepG2 viability (AID 624349; in the data active = parasite load remaining mostly below about 12%, no sharp cut-off; inactive = mostly above about 10%;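 note: 100% = mean of DMSO negative control wells on the same plate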); details: P. berghei liver stage in HepG2, luciferase luminescence, concentration not given here; parasite load remaining: stronger effect = lower value; viability: measured here: HepG2 viability without parasites
[11] = stronger effect = lower value, cell number ratio, induced over uninduced
[12] = measured here: relative caspase fold change +Dox/-Dox
[13] = measured here: total cells with miR-34 induction, stronger effect = lower value
[14] = measured here: total cells without miR-34 induction
[15] = MELAS cybrid survival, CellTiter-Glo 48 h, stronger effect = higher value
[16] = Rieske KO mouse fibroblast survival, CellTiter-Glo 72 h

In the case of `CC(=O)OCOC(=O)CN(CC(=O)OCOC(C)=O)c1ccccc1OCCOc1ccccc1N(CC(=O)OCOC(C)=O)CC(=O)OCOC(C)=O`, the fold change [1, 11] is reported as 1.04 (inactive) and 0.871 (inactive), the fold change [1, 12] is reported as 1.07 and 0.533 and the cell count [1, 13] is reported as 2560 and 5870. The cell count [1, 14] was 2460 and 6740, the fold fluorescence [2] was 5.04 [at 65.4 µM] (inactive) and the z-score [3, 15] was -0.31 (inactive). The z-score [3, 16] was 0.894.
With `CC(=O)N[C@@H](CSC/C=C(\C)CC/C=C(\C)CCC=C(C)C)C(=O)O` the survival [4] was 97.2 (inactive), the fold change [1, 11] was 0.899 (inactive) and 1.06 (inactive) and the fold change [1, 12] was 1.4 and 1.04. For the same compound, the cell count [1, 13] was 5730 and 5900, the cell count [1, 14] was 6380 and 5570 and the fold fluorescence [2] was 5 [at 136 µM] (inactive).
In the case of `CC12C(=O)OC(=O)C1(C)C1CCC2O1` (stereo unspecified), the period change [5] is reported as -0.375 h (inactive), the survival [4] is reported as 0 (inactive) and the inhibition [6] is reported as 0% (inactive). For the same compound, the fluorescence ratio (interference) [7] was 1 (inactive), the fold change [1, 11] was 1.31 (inactive) and 0.948 (inactive) and the fold change [1, 12] was 1.51 and 0.943. For the same compound, the cell count [1, 13] was 607 and 462, the cell count [1, 14] was 465 and 488 and the fold fluorescence [2] was 5.03 [at 254.8 µM] (inactive). The outcome [8] was “inactive” and the z-score [9] was -1.43 (inactive).
With `CCCCCCCCCCC/C=C\C(C)(C)/C=C\CCCC(=O)O` the period change [5] was -0.11 h (inactive), the survival [4] was 88.8 (inactive) and the inhibition [6] was 0% (inactive). The fluorescence ratio (interference) [7] was 0.9 (inactive), the fold change [1, 11] was 0.986 (inactive) and 1.01 (inactive) and the fold change [1, 12] was 1.15 and 1.25. The cell count [1, 13] was 9810 and 5810, the cell count [1, 14] was 9950 and 5750 and the fold fluorescence [2] was 5.21 (inactive). For the same compound, the outcome [8] was “inactive” and the z-score [9] was 0.145 (inactive).
With `O=C1C(Nc2ccccc2)=CC(=O)c2ncccc21` the fold change [1, 11] was 0.735 (inactive) and 0.883 (inactive), the fold change [1, 12] was 1.99 and 0.965 and the cell count [1, 13] was 1070 and 904. The cell count [1, 14] was 1450 and 1020 and the fold fluorescence [2] was 7.9 [at 199.8 µM] (inactive).
In the case of `COc1cc2ncc(-c3ccccc3)nc2cc1OC`, the survival [4] is reported as 66.2 (inactive), the parasite load remaining [10] is reported as 37% (inactive) and the viability [10] is reported as 96.9%. The fold change [1, 11] was 0.803 (inactive) and 0.84 (inactive), the fold change [1, 12] was 1.43 and 0.498 and the cell count [1, 13] was 3060 and 6730. The cell count [1, 14] was 3820 and 8010, the fold fluorescence [2] was 6 [at 187.8 µM] (inactive) and the z-score [3, 15] was 0.0666 (inactive). For the same compound, the z-score [3, 16] was 1.44.
With `CCCCCCCC(=O)CC[C@@H]1[C@@H](C/C=C\CCCC(=O)O)[C@@H](O)C[C@H]1O` the fold change [1, 11] was 0.944 (inactive), the fold change [1, 12] was 1.3 and the cell count [1, 13] was 5400. It also gave a cell count [1, 14] of 5720.
For `CCCCCCCCCCCCCCCCCC(=O)N[C@H]1CCOC1=O`, the fold change [1, 11] was 1.11 (inactive), the fold change [1, 12] was 1.44 and the cell count [1, 13] was 6650. For the same compound, the cell count [1, 14] was 6000.
In the case of `CCCCCCCCC#CCC#CCC#CCCCC(=O)O`, the survival [4] is reported as 97.9 (inactive), the fold change [1, 11] is reported as 0.872 (inactive) and 1.12 (inactive) and the fold change [1, 12] is reported as 1.12 and 0.534. For the same compound, the cell count [1, 13] was 5490 and 6070, the cell count [1, 14] was 6300 and 5430 and the fold fluorescence [2] was 6.11 (inactive).
In the case of `CC(C)=CCC/C(C)=C/CC/C(C)=C/CC[C@]1(C)CCc2c(C)c(O)c(C)c(C)c2O1`, the fold change [1, 11] is reported as 0.928 (inactive), the fold change [1, 12] is reported as 0.656 and the cell count [1, 13] is reported as 5490. It also gave a cell count [1, 14] of 5920.
For `CCCCCCCCCCCCCCCC(=O)NC[C@@H](C)O`, the fold change [1, 11] was 1.02 (inactive), the fold change [1, 12] was 0.848 and the cell count [1, 13] was 6270. It also gave a cell count [1, 14] of 6160.
With `CS(=O)(=O)Nc1ccc([N+](=O)[O-])cc1OC1CCCCC1` the fold change [1, 11] was 0.816 (inactive) and 0.974 (inactive), the fold change [1, 12] was 1.1 and 1.38 and the cell count [1, 13] was 4510 and 5650. The cell count [1, 14] was 5530 and 5800 and the fold fluorescence [2] was 5.81 [at 159.1 µM] (inactive).
With `O=C(O)CCC/C=C\C[C@@H]1C(=O)C[C@@H](O)[C@@H]1/C=C/[C@@H](O)CCc1ccccc1` the fold change [1, 11] was 0.867 (inactive), the fold change [1, 12] was 0.324 and the cell count [1, 13] was 5200. It also gave a cell count [1, 14] of 6000.
With `CC[N+](C)(CC)CCC[n+]1c(-c2ccccc2)c2cc(N)ccc2c2ccc(N)cc21` the survival [4] was 5.17 (inactive), the parasite load remaining [10] was 62.2% (inactive) and the viability [10] was 92.5%. The fold change [1, 11] was 0.82 (inactive) and 0.917 (inactive), the fold change [1, 12] was 1.46 and 1.13 and the cell count [1, 13] was 7160 and 5250. For the same compound, the cell count [1, 14] was 8730 and 5720, the fold fluorescence [2] was 8.39 [at 120.6 µM] (inactive) and the z-score [3, 15] was -0.661 (inactive). For the same compound, the z-score [3, 16] was 1.71.
In the case of `COC1=C2C[C@@H](C)C[C@H](OC)[C@H](O)[C@@H](C)/C=C(\C)[C@H](OC(N)=O)[C@@H](OC)/C=C\C=C(/C)C(=O)NC(=CC1=O)C2=O`, the fold change [1, 11] is reported as 0.898 (inactive), the fold change [1, 12] is reported as 1.11 and the cell count [1, 13] is reported as 1320. For the same compound, the cell count [1, 14] was 1470.
With `CC1=C(CC/C(C)=C/CCC2C=CC(C3=CC(=O)OC3O)OC2O)C(C)(C)CCC1` (stereo unspecified) the fold change [1, 11] was 0.908 (inactive), the fold change [1, 12] was 0.704 and the cell count [1, 13] was 1170. For the same compound, the cell count [1, 14] was 1290.
In the case of `[C-]#[N+]c1cc(-c2ccncc2)c(C)[nH]c1=O`, the fold change [1, 11] is reported as 0.91 (inactive), the fold change [1, 12] is reported as 1.32 and the cell count [1, 13] is reported as 5870. It also gave a cell count [1, 14] of 6450.
In the case of `Nc1ccc2c3c(cccc13)C(=O)NC2=O`, the period change [5] is reported as 0.025 h (inactive), the inhibition [6] is reported as -1% (inactive) and the fluorescence ratio (interference) [7] is reported as 1 (inactive). The fold change [1, 11] was 0.949 (inactive) and 1.13 (inactive), the fold change [1, 12] was 1.39 and 0.672 and the cell count [1, 13] was 8220 and 6020. For the same compound, the cell count [1, 14] was 8660 and 5330, the fold fluorescence [2] was 4.37 [at 235.6 µM] (inactive) and the outcome [8] was “inactive”. For the same compound, the z-score [9] was 0.605 (inactive).
In the case of `CCCCCCCC(=O)OC[C@H](CO)OC(=O)CCCCCCC`, the survival [4] is reported as 75.3 (inactive), the fold change [1, 11] is reported as 1 (inactive) and 1.04 (inactive) and the fold change [1, 12] is reported as 1.36 and 0.811. The cell count [1, 13] was 5210 and 5590, the cell count [1, 14] was 5190 and 5400 and the fold fluorescence [2] was 6.5 (inactive).
In the case of `CCCCCCCC/C=C\C/C=C\C/C=C\CCCC(=O)NCCO`, the survival [4] is reported as 87.2 (inactive), the fold change [1, 11] is reported as 0.911 (inactive) and 1.07 (inactive) and the fold change [1, 12] is reported as 0.981 and 0.763. The cell count [1, 13] was 6100 and 5740, the cell count [1, 14] was 6690 and 5350 and the fold fluorescence [2] was 4.64 (inactive).
For `CCCCCCCC/C=C\CCCCCCCC(=O)OC[C@H](CO)OC(C)=O`, the survival [4] was 98.6 (inactive), the fold change [1, 11] was 0.972 (inactive) and 0.952 (inactive) and the fold change [1, 12] was 0.87 and 0.868. The cell count [1, 13] was 6120 and 5660, the cell count [1, 14] was 6290 and 5950 and the fold fluorescence [2] was 5.82 (inactive).
